Screening results deposited in PubChem by Sanford-Burnham Center for Chemical Genomics.
Artemis endo inh: inhibitors of human Artemis endonuclease activity | recombinant Artemis, quenched FAM hairpin cleavage fluorescence | 0.78% of 30,000 active | Q96SD1 | inhibition, % at 10 µM;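 active = at 10 µM dose, at least 30% inhibition, measured as corrected fluorescence normalized to stimulator and neutral control wells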
A number is an active result; – = inactive. Only a selection was taken, and hits are over-represented in it overall.

SMILES	Artemis endo inh
COCCCN1CCN(c2nnc3n2-c2sc(Br)cc2C(c2ccccc2Cl)=NC3)CC1	–
CCCC[n+]1cc(/N=C(\[O-])OC)on1	–
CCOC(=O)c1c(-n2c(C)cc(/C=C3/C(=O)NC(=O)N(CC)C3=O)c2C)sc2c1CCCC2	35
Cc1ccc(N2C(=O)/C(=C/N3CCN(C(=O)c4ccco4)CC3)C(=O)NC2=S)cc1C	31
CP(C)(=O)CCC(=O)O	–
CN(C)C=C1C(=O)N(C2CCCCC2)C(=O)N(C2CCCCC2)C1=O	–
CCOP(=O)(OCC)C(NC(=O)C(C)C)C(Cl)(Cl)Cl (configuration not stated)	–
CCn1nc(-c2cccs2)nc2c(=O)n(C)c(=O)nc1-2	71
CC1(C)CC2(CCO1)NCCN1C(=O)CSC12 (configuration not stated)	–
CC(=NCC1CCCO1)c1c(O)n(Cc2ccccc2)c(=O)[nH]c1=O (configuration not stated)	–
OC(c1ccc(F)cc1)(c1ccc(F)cc1)[C@@H]1CCCN1	–
CCOC(=O)c1cc(C)n(CCc2cnc[nH]2)c1C	–
Nc1cccc(N=Cc2c(O)n(Cc3ccc(F)cc3)c(=O)[nH]c2=O)c1	–
O=c1c2ccccc2nc(-c2cccs2)n1-c1ccccc1	–
O=P(/C(=N/O)N1CCOCC1)(N1CCOCC1)N1CCOCC1	–
